Screening data as filed in PubChem BioAssay.
Rpn11 block – blocks the human proteasome subunit Rpn11; human 26S proteasome, Ub4-pepOG fluorescence polarization; 20S core pre-blocked with epoxomicin; O00487; inhibition, % at 20 µM; AID 588493; 360,000 tested, 0.59% active;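 active = inhibition at 20 µM, scaled to each plate's controls, above about 33%, limit read from the data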
dFosB activator – enhances mouse delta FosB homodimer DNA binding; 340,000 tested, 0.99% active; purified delta FosB, TAMRA-CDK5 oligo fluorescence polarization; percent of positive-control signal above neutral wells; P13346; activation, % at 25 µM;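 active = mean activation above about 17%, with every replicate also reaching it, limit read from the data, passing the limit was not always enough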
Target sequence (P13346 whole entry, looked up): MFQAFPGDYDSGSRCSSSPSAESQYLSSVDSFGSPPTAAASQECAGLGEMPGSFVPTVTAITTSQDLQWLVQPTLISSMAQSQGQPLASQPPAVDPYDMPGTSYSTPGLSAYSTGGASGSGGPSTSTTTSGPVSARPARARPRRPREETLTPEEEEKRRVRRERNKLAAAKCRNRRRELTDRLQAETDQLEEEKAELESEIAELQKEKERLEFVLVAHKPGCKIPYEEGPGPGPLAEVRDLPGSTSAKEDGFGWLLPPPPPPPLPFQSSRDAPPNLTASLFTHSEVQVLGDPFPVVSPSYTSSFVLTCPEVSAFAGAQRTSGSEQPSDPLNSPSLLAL
ZTA counter – ZTA (EBV) inhibition in EBNA-1 counter-screen. P03206. AID 2234. inhibition, % at 11 µM. 320,000 tested, 0.15% active. ZTA-DNA binding, fluorescence polarization; in the data active = inhibition above about 33%
Target sequence (P03206 whole entry, looked up): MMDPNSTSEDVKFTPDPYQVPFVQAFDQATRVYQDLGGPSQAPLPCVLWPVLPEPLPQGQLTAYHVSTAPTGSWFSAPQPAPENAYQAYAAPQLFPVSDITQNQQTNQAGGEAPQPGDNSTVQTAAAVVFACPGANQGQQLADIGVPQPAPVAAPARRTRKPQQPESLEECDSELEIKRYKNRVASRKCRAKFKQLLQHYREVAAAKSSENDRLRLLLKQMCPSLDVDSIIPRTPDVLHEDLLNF
NR3A LBD binder – modulators (binders) of human NR3A ligand-binding domain; NR3A LBD differential scanning fluorimetry, Tm shift; 0% = protein alone, 100% = glycine-bound protein; Tm shift relative to glycine control, % at 25 µM; 340,000 tested, 2.5% active;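 active = melting temperature shift of at least 10% of the positive control shift, at one fixed dose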
EBNA-1 inhibitor – blocks EBNA-1 binding to DNA; EBNA-1 DNA binding, fluorescence polarization; inhibition, % at 14.8 µM; 300,000 tested, 0.34% active; AID 1950; in the data active = inhibition above about 28%
TPT1 inhibitor – blocks Candida albicans tRNA 2'-phosphotransferase | inhibition, % at 5 µM | 300,000 tested, 0.81% active | recombinant caTPT1, FP RNA substrate dephosphorylation;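 active = inhibition above the mean of all tested compounds plus 3 SD, set per screening campaign, cut at about 24% in these data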;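 note: plate controls were DMSO alone for no effect and ferristatin control at 100 nM for full effect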
The depositor's hits bear a star; ? = inconclusive; · = no result shown; + = active, no number. In the library only some 4.5% were active in any assay of this set; here they are far more common.

SMILES	Rpn11 block	dFosB activator	ZTA counter	NR3A LBD binder	EBNA-1 inhibitor	TPT1 inhibitor
Cc1nc(NC2=NCN(CCCN3CCOCC3)CN2)nc2c(C)cccc12	7.7	31.6*	-16.3	-1.4	9.8	3.1
Cc1cccc(NC(=O)CSc2nnc(NC(=O)C3CCC3)s2)c1	2.6	-2.4	-0.6	18.4*	-15.9	-1.7
O=C(COC(=O)CCc1c[nH]c2ccccc12)Nc1cc([N+](=O)[O-])ccc1Cl	-6.6	-0.6	-2.7	0.8	7.5	3.0
CN(C)S(=O)(=O)c1ccc(Oc2ccccc2)cc1	-16.1	-5.2	0.4	-0.6	-9.9	-0.8
CCOC(=O)c1n[nH]c(=O)c2ccccc12	-3.0	1.2	6.6	-1.4	-1.1	-5.9
CCOC(=O)c1ccc(NC(=S)NN)cc1	6.9	-14.3	-10.0	-1.6	-1.8	0.6
CCOC(=O)C1=C(O)/C(=C\c2ccc(O)c(OCC)c2)N=C1C	21.0	-8.8	-2.0	-6.1	0.7	3.2
O=C(Nc1cccc(F)c1)Nc1ccc2c(c1)CCC2	-23.8	-6.3	0.0	42.6*	-5.3	-1.1
O=C(COC(=O)c1ccc(Cl)c(S(=O)(=O)NCc2ccccc2)c1)NCC1CCCO1 (stereo not given)	0.6	-5.1	3.2	-2.1	0.4	0.2
COC(=O)COc1ccc(-c2nccc(-c3ccc(Br)cc3)n2)cc1	-9.7	2.2	12.2	-15.1	4.0	-1.4
O=C(O)CCNc1cc(N2CCN(C(=O)c3ccco3)CC2)c2noc3c2c1C(=O)c1ccccc1-3	·	-59.5	163.3*	3.2	127.3*	-17.5
COc1ccc(NC(=O)C(=O)NCCC2CCCCN2S(=O)(=O)c2ccc(F)cc2)cc1 (stereo not given)	2.3	-2.4	5.0	0.9	-20.0	1.4
CC(=O)c1ccc(NC(=O)CSCC(=O)Nc2ccc3ccccc3c2)cc1	0.7	-4.1	-11.7	13.2*	-11.8	1.7
COc1ccc(N(C(=O)c2ccco2)C(C(=O)NC2CCCC2)c2ccc(N(C)C)cc2)cc1 (stereo not given)	2.7	-4.2	8.0	10.3*	2.0	-4.6
O=C(Nc1ccc(C(O)c2ccccc2)cc1)[C@@H]1O[C@H](CO)[C@@H](O)[C@H]1O (stereo not given in full)	-3.0	·	·	·	·	·
COCCN(CCOC)Cc1cc(=O)oc2cc(OC)ccc12	5.8	·	·	·	·	·
O=C(Nc1ccc(Cl)cn1)c1cc2c(s1)-c1ccccc1OC2	7.3	?	11.0	15.2*	-3.7	2.9
CSc1nc2ccc(NC(=O)c3cccs3)cc2s1	-3.8	-4.0	·	20.2*	·	·
O=C1CCC(C2CCc3cc(O)ccc3C2)C1 (stereo not given)	-1.1	-0.3	·	0.4	·	·
COCCNC(=S)N/N=C(\C)c1cccc(C(F)(F)F)c1	3.2	-1.1	7.0	51.6*	3.6	-2.8
O=C(N/C(=C\c1ccco1)C(=O)N1CCCC(CO)C1)c1ccccc1 (stereo not given)	1.9	-1.1	-6.8	0.2	8.5	-3.1
COc1ccc(/C=C2\SC(=S)N(CC(=O)NC3CCS(=O)(=O)C3)C2=O)cc1 (stereo not given)	6.2	47.3*	-4.6	0.0	6.3	-2.1
COc1ccc(COC(=O)N/N=C/c2cccs2)cc1	-0.2	-1.4	9.4	31.9*	3.9	0.3
CSc1cccc(NC(=O)CCCOc2ccc(Cl)cc2Cl)c1	-5.0	-4.9	-5.5	20.1*	-4.5	-2.4
COC(=O)C(O)(NC(=O)c1ccncc1)C(F)(F)F (stereo not given)	4.6	1.9	-3.4	-2.2	-2.7	-4.9
SMILES	Rpn11 block	dFosB activator	ZTA counter	NR3A LBD binder	EBNA-1 inhibitor	TPT1 inhibitor
O=[N+]([O-])c1ccc(NN=Cc2cccc3ccccc23)nc1	·	3.2	·	28.7*	·	·
O=C(COC(=O)CCCOc1ccc(Cl)cc1Cl)NCc1ccc(F)cc1	-13.3	1.5	4.9	-10.3	3.7	-2.8
COc1ccc(CC(=O)Nc2nnc(CC(C)C)s2)cc1S(=O)(=O)N1CCOCC1	-2.4	-8.7	·	-2.4	·	·
CC(C)(C)OC(=O)N1Cc2ccccc2C[C@H]1C(=O)NCC(=O)NC1CCCCC1	-2.3	-4.6	3.4	0.1	8.1	-3.6
COc1ccccc1OCCNC(=O)C1CC(=O)N(c2cccc(SC)c2)C1 (stereo not given)	0.2	-10.2	-15.1	16.8*	0.7	-2.7
CN1C(=CC=C2C=C(I)C(=O)C(I)=C2)C(C)(C)c2ccccc21	·	175.4*	·	5.1	·	·
Cc1cc(C)c2nc(NC(=O)c3cccc(S(=O)(=O)N4CCc5ccccc54)c3)sc2c1	15.2	0.4	-10.2	10.2*	-2.4	0.9
Cc1c(C=O)c(=O)n(-c2ccccc2)n1C	5.2	6.2	+	-4.1	+	1.9
Cc1cc(C)cc(NS(=O)(=O)c2ccc(NC(=S)NC(=O)c3cccs3)cc2)c1	9.6	-13.0	1.9	23.6*	0.6	2.4
CCN1C(=O)/C(=C2/Sc3ccccc3N2CC)SC1=S	·	-5.1	-4.2	-3.0	-4.9	4.7
CCCC(=O)Nc1cccc(C(=O)Nc2ccccc2OCC)c1	·	·	22.6	·	10.3	-3.9
COC(=O)C1=C(C)N(CCc2ccccc2)C(=O)/C1=C\c1ccco1	2.1	-8.1	-16.4	19.2*	2.4	-4.3
CCC(=O)Nc1ccc(C(=O)N/N=C/c2ccc([N+](=O)[O-])cc2)cc1	-1.2	-8.9	10.8	15.5*	3.1	0.0
O=C(O)C1CCCCC1C(=O)NCc1ccc(Cl)c(Cl)c1 (stereo not given)	-5.6	0.7	-2.9	2.7	-8.8	1.0
O=C(Nc1nc2ccccc2s1)C1CC(=O)N(c2ccc(Br)cc2)C1 (stereo not given)	-3.8	-3.1	-3.1	15.6*	7.5	0.0
CC1CCCN(C(=O)Cc2cn(Cc3cccc(Cl)c3)c3ccccc23)C1 (stereo not given)	9.0	-3.8	-6.6	5.6	-4.3	-3.2
CC(Cl)=CCn1c(NCCc2ccccc2)nc2c1c(=O)n(C)c(=O)n2C	-6.5	·	·	·	·	·
Cc1ccc(C)c(NC(=O)Cn2nnc(C(=O)NCc3cccs3)c2N)c1	2.5	-2.1	-3.7	-0.4	10.8	1.9
COc1ccccc1NC(=O)C(C)OC(=O)CCC1CCCCC1 (stereo not given)	1.6	-1.7	-5.6	10.6*	5.9	1.6
Cc1ccc(Nc2nc(C)cs2)cc1	3.3	-4.3	2.6	25.8*	1.6	2.0
O=C1NC(=Nc2ccccc2)S/C1=C\c1cccn1-c1ccccc1	6.1	11.9	20.2	-1.1	3.2	0.6
COc1ccc(CNC(=O)COc2cc3c(c4oc(=O)cc(C)c24)CCC(C)(C)O3)c(OC)c1	7.2	·	·	·	·	·
O=C(Nc1ccc(S(=O)(=O)N2CCCC2)cc1)c1ccc([N+](=O)[O-])cc1	-10.0	-12.4	-6.2	26.6*	-1.6	-0.3
CN(C)c1ccc(NC(=O)c2sc(SCC(=O)Nc3ccc(Br)cc3)nc2N)cc1	0.8	28.5*	6.5	16.0*	1.3	-6.9
CNC(=O)CSc1nnc(C2CC2)n1-c1ccccc1	-8.4	-9.3	-13.1	0.3	-9.1	2.4
